Hit rate of the full screen: of about 94,000 compounds, about 2,100 (2.2%) were called active. The list comes from a sample in which actives are over-represented; it also holds similar structures and randomly drawn compounds. Unmarked numbers belong to inactive results. Cut-off read from the data, not from the text of the source: active = activity change below about -80%; inconclusive = no clear call, values can overlap the other calls; inactive = above that.
Assay: P. falciparum Dd2 growth inhibitors, primary screen, SYBR Green fluorescence, single dose replicates (AID 1159554)
Conditions: 72 h, at 10 µM, stronger effect = lower value

For Cc1ccc(S(=O)(=O)Nc2ccc3c(c2)CC(=O)N([C@@H](C)CO)C[C@H](C)[C@H](CN(C)Cc2ccccc2)O3)cc1, which activity change is on record?
Its activity change is -4.27%.

For COc1ccc(NC(=O)N(C)C[C@@H]2Oc3ncc(-c4ccc(C#N)cc4)cc3C(=O)N([C@@H](C)CO)C[C@H]2C)cc1, which activity change is on record?
Its activity change is 34.7%.

Which activity change does the source give for Cc1noc(C)c1NC(=O)Nc1ccc2c(c1)CC(=O)N([C@@H](C)CO)C[C@@H](C)[C@H](CN(C)Cc1ccc(Oc3ccccc3)cc1)O2 here?
Its activity change is -81.8% (active).

Which activity change does the source give for CC(C)NC(=O)N(C)C[C@H]1Oc2cc(-c3cncnc3)ccc2S(=O)(=O)N([C@@H](C)CO)C[C@H]1C here?
Its activity change is -83.1% (active).

Which activity change does the source give for COc1ccc(-c2cnc3c(c2)C(=O)N([C@@H](C)CO)C[C@H](C)[C@H](CN(C)C(=O)Cc2cccnc2)O3)cc1 here?
The activity change was -2.15%.

For C[C@@H]1CCCCO[C@H](CN(C)CC2CCCCC2)[C@H](C)CN([C@H](C)CO)C(=O)c2cc(NC(=O)Nc3ccc(F)cc3)ccc2O1, which activity change is on record?
Its activity change is -79.8%.

With C[C@@H]1CCCCO[C@@H](CN(C)C(=O)NC2CCCCC2)[C@H](C)CN([C@@H](C)CO)C(=O)c2cc(NC(=O)Nc3ccc(F)cc3)ccc2O1 as the compound, how does the activity change read?
Its activity change is 7.58%.

Which activity change does the source give for C[C@@H]1CN([C@@H](C)CO)C(=O)c2c(c3ccccc3n2C)-c2ccccc2CO[C@H]1CN(C)S(=O)(=O)c1cccs1 here?
The activity change was -56.5%.

Which activity change does the source give for C[C@H](CO)N1C[C@H](C)[C@H](CN(C)S(=O)(=O)c2ccccc2)Oc2c(NC(=O)CCCCCC(=O)Nc3ccccc3N)cccc2C1=O here?
Its activity change is -73.2%.

With CCC(=O)N1C[C@H](C)[C@H](OC)CN(C)C(=O)c2ccc(NC(=O)Nc3cccc(F)c3)cc2OC[C@@H]1C as the compound, how does the activity change read?
The activity change was -41.8%.

With O=C(c1ccc(F)cc1)N1CC(=O)N2[C@H](C1)[C@@H](c1ccc(C#CC3CC3)cc1)[C@@H]2CO as the compound, how does the activity change read?
The activity change was -8.1%.

For C[C@H](CO)N1C[C@H](C)[C@H](CN(C)Cc2ccc(C(=O)Nc3ccccc3N)cc2)Oc2ccc(NS(C)(=O)=O)cc2C1=O, which activity change is on record?
Its activity change is -28.4%.

With C[C@@H]1CN([C@@H](C)CO)C(=O)c2cccc(NS(=O)(=O)c3cccs3)c2O[C@@H]1CN(C)CC1CC1 as the compound, how does the activity change read?
The activity change was 18.4%.

With COc1ccc2c3c([nH]c2c1)[C@H](CO)N(S(=O)(=O)c1cn(C)cn1)CC31CCN(CC2CC2)CC1 as the compound, how does the activity change read?
The activity change was 1.53%.

With C[C@@H]1CN([C@@H](C)CO)S(=O)(=O)c2ccc(C#Cc3ccccc3F)cc2O[C@H]1CN(C)C(=O)c1ccc2c(c1)OCO2 as the compound, how does the activity change read?
The activity change was -85.3% (active).

For Cc1ccc(S(=O)(=O)N(C)C[C@H]2OCCCC[C@H](C)Oc3ccc(NS(=O)(=O)c4c(C)noc4C)cc3C(=O)N([C@H](C)CO)C[C@@H]2C)cc1, which activity change is on record?
Its activity change is -35.7%.

Which activity change does the source give for C[C@H](CO)N1C[C@H](C)[C@H](CN(C)C(=O)C2CCCCC2)Oc2ncc(C#CC3CC3)cc2C1=O here?
Its activity change is -16.5%.

With C[C@@H]1CN([C@@H](C)CO)C(=O)c2cccc(NC(=O)Nc3ccc(F)cc3)c2O[C@H]1CN(C)C(=O)Nc1ccc(F)cc1 as the compound, how does the activity change read?
The activity change was -7.48%.

With CC(C)NC(=O)N(C)C[C@@H]1OCc2ccccc2-c2c(n(C)c3ccccc23)C(=O)N([C@@H](C)CO)C[C@H]1C as the compound, how does the activity change read?
Its activity change is 16%.

Which activity change does the source give for CCS(=O)(=O)N1[C@H](CO)[C@@H](c2ccccc2)C12CN(C(=O)c1ccccc1F)C2 here?
Its activity change is -5.45%.

For COc1ccc(S(=O)(=O)Nc2ccc3c(c2)C(=O)N([C@@H](C)CO)C[C@H](C)[C@@H](CN(C)C(=O)Nc2ccc4c(c2)OCO4)OCCCC[C@@H](C)O3)cc1, which activity change is on record?
The activity change was -81.3% (active).

Which activity change does the source give for CN(C)CC(=O)N[C@@H]1CC[C@H](CC(=O)O)O[C@H]1CO here?
Its activity change is 14.9%.

For Cc1ccccc1S(=O)(=O)N(C)C[C@@H]1OCc2ccccc2-c2c(n(C)c3ccccc23)C(=O)N([C@H](C)CO)C[C@H]1C, which activity change is on record?
Its activity change is -67.7%.

With C[C@@H]1CN([C@@H](C)CO)C(=O)Cc2cc(NC(=O)C3CCCCC3)ccc2O[C@@H]1CN(C)Cc1ccc(C(=O)Nc2ccccc2N)cc1 as the compound, how does the activity change read?
Its activity change is -83.7% (active).

With Cc1ccc(-c2ccccc2[C@H]2[C@@H](C#N)N(c3ncc(-c4ccccc4)s3)[C@@H]2CO)cc1 as the compound, how does the activity change read?
Its activity change is -65.2%.

With C[C@H](CO)N1C[C@H](C)[C@@H](CN(C)S(C)(=O)=O)OCCCC[C@H](C)Oc2ccc(NC(=O)Nc3cccc4ccccc34)cc2C1=O as the compound, how does the activity change read?
Its activity change is 11.4%.

Which activity change does the source give for CN1CCN(C(=O)C[C@H]2CC[C@H]3[C@@H](COc4ccc(NC(=O)C5CCC5)cc4C(=O)N3C)O2)CC1 here?
The activity change was -19.8%.

For Cc1noc(C)c1NC(=O)Nc1ccc2c(c1)CC(=O)N([C@H](C)CO)C[C@@H](C)[C@@H](CN(C)Cc1ccncc1)O2, which activity change is on record?
The activity change was 3.85%.

For CO[C@@H]1CN(C)C(=O)c2ccc(NC(=O)Nc3cc(Cl)cc(Cl)c3)cc2OC[C@H](C)NC[C@H]1C, which activity change is on record?
Its activity change is -84.1% (active).

With C[C@H](CO)N1C[C@H](C)[C@H](CN(C)C(=O)C2CC2)Oc2ncc(C#Cc3ccccc3)cc2C1=O as the compound, how does the activity change read?
The activity change was -17.2%.

With O=C(C[C@H]1CC[C@@H](NC(=O)CC2CC2)[C@@H](CO)O1)NCc1ccccc1 as the compound, how does the activity change read?
The activity change was 10.8%.

For COc1ccc(CN(C)C[C@@H]2OCCCC[C@@H](C)Oc3ccc(NC(=O)Nc4ccc(OC)cc4)cc3C(=O)N([C@@H](C)CO)C[C@@H]2C)cc1, which activity change is on record?
Its activity change is -76.5%.

With COc1ccc2c3c([nH]c2c1)[C@H](CO)N(Cc1ccccc1)CC31CCN(C(=O)c2ccccn2)CC1 as the compound, how does the activity change read?
The activity change was -83.5% (active).

With COc1ccc2c3c([nH]c2c1)[C@H](CO)N(Cc1ccccc1OC)CC31CCN(S(=O)(=O)c2ccccc2)CC1 as the compound, how does the activity change read?
The activity change was -79.1%.

With C[C@@H]1CN([C@@H](C)CO)C(=O)c2cc(NS(=O)(=O)c3cccs3)ccc2O[C@@H](C)CCCCO[C@@H]1CN(C)C(=O)NC1CCCCC1 as the compound, how does the activity change read?
Its activity change is -14%.

For COc1ccc(-c2cnc3c(c2)C(=O)N([C@H](C)CO)C[C@@H](C)[C@H](CN(C)C(=O)Cc2ccncc2)O3)cc1, which activity change is on record?
The activity change was -84.6% (active).

For O=C(N[C@@H]1C=C[C@@H](CC(=O)N2CCOCC2)O[C@H]1CO)c1ccccn1, which activity change is on record?
The activity change was 35.5%.

With Cc1ccc(S(=O)(=O)N[C@@H]2CC[C@@H](CC(=O)O)O[C@@H]2CO)cc1 as the compound, how does the activity change read?
Its activity change is 10.2%.

With O=C(C1CCCC1)N1[C@H](CO)[C@@H](c2ccccc2)C12CN(CCC(F)(F)F)C2 as the compound, how does the activity change read?
Its activity change is -46.4%.

Which activity change does the source give for CCCN1C[C@H](C)[C@@H](OC)CN(C)C(=O)c2ccc(NC(=O)c3cnccn3)cc2OC[C@H]1C here?
The activity change was 13.8%.

Which activity change does the source give for CN(C)CC#Cc1ccc([C@@H]2[C@H](CO)N3CCCCN(C(=O)NC4CCCC4)C[C@@H]23)cc1 here?
The activity change was 2.92%.

For COCCNC[C@@H]1[C@H](c2ccccc2)[C@H](CO)N1c1nc(C)c(C)s1, which activity change is on record?
The activity change was -28.1%.

With CC(C)NC(=O)N(C)C[C@H]1OCc2ccccc2-c2c(n(C)c3ccccc23)C(=O)N([C@H](C)CO)C[C@@H]1C as the compound, how does the activity change read?
Its activity change is 32.6%.

For COc1ccc(-c2ccc([C@@H]3[C@H](CN(C)S(C)(=O)=O)N[C@@H]3CO)cc2)cc1, which activity change is on record?
The activity change was -61.4%.

With C[C@H]1CN([C@@H](C)CO)C(=O)c2cccc(NC(=O)Nc3ccccc3)c2O[C@H]1CN(C)Cc1ccc(Oc2ccccc2)cc1 as the compound, how does the activity change read?
The activity change was -12%.

With Cc1noc(C)c1NC(=O)N(C)C[C@@H]1Oc2cc(Br)ccc2S(=O)(=O)N([C@@H](C)CO)C[C@H]1C as the compound, how does the activity change read?
Its activity change is 12.9%.

With Cc1ccc(S(=O)(=O)N(C)C[C@H]2OCc3ccccc3-c3ccccc3C(=O)N([C@@H](C)CO)C[C@@H]2C)cc1 as the compound, how does the activity change read?
The activity change was -59.6%.

Which activity change does the source give for COCC(=O)N1CC2(C1)[C@@H](c1ccc(-c3cccc(F)c3)cc1)[C@@H](CO)N2C(=O)COC here?
The activity change was 13.9%.

For COc1cccc(C#Cc2cnc3c(c2)C(=O)N([C@@H](C)CO)C[C@H](C)[C@@H](CN(C)C(C)=O)O3)c1, which activity change is on record?
Its activity change is -15.1%.

With COc1ccc2c3c(n(C)c2c1)[C@@H](CO)NCC31CN(S(=O)(=O)c2cccc(C)c2)C1 as the compound, how does the activity change read?
The activity change was -18.8%.

For CCCNC(=O)C[C@@H]1CC[C@H]2[C@@H](COC[C@@H](O)CN2Cc2ccccc2F)O1, which activity change is on record?
Its activity change is 7.46%.

Which activity change does the source give for C[C@@H]1CCCCO[C@H](CN(C)C(=O)Nc2ccc(C(F)(F)F)cc2)[C@@H](C)CN([C@@H](C)CO)C(=O)c2cc(NC(=O)Nc3cccc4ccccc34)ccc2O1 here?
The activity change was -88.3% (active).

With C[C@H]1CN([C@@H](C)CO)C(=O)c2cccc(NC(=O)CCCCCC(=O)Nc3ccccc3N)c2O[C@@H]1CN(C)CC1CCCCC1 as the compound, how does the activity change read?
Its activity change is -83.5% (active).

With COc1cccc(S(=O)(=O)Nc2ccc3c(c2)[C@H]2C[C@H](CC(=O)O)O[C@H](CO)[C@H]2O3)c1 as the compound, how does the activity change read?
The activity change was 19%.

Which activity change does the source give for CCCNC(=O)Nc1ccc2c(c1)C(=O)N(C)C[C@@H](OC)[C@@H](C)CN(Cc1ccccn1)[C@@H](C)CO2 here?
Its activity change is -2.2%.

Which activity change does the source give for O=C(NC1CCC1)[C@H]1[C@H](CO)[C@H]2Cn3c(ccc(-c4ccccc4)c3=O)[C@@H]1N2Cc1cocn1 here?
Its activity change is 10.7%.

Which activity change does the source give for Cn1cnc(S(=O)(=O)NC[C@@H]2CC[C@@H]3[C@@H](CN3Cc3nccs3)O2)c1 here?
Its activity change is 28.5%.

Which activity change does the source give for C[C@@H]1CCCCO[C@@H](CN(C)S(=O)(=O)c2cn(C)cn2)[C@@H](C)CN([C@@H](C)CO)C(=O)c2cc(NC(=O)Nc3ccc(C(F)(F)F)cc3)ccc2O1 here?
The activity change was -75.5%.

Which activity change does the source give for O=C(C1CCCC1)N1CC(=O)N2[C@H](C1)[C@@H](c1ccc(-c3cccnc3)cc1)[C@@H]2CO here?
The activity change was -88.2% (active).

Which activity change does the source give for CN(C)CC#Cc1ccc([C@@H]2[C@H](CO)N3C(=O)CN(C(=O)Cc4cccnc4)C[C@@H]23)cc1 here?
Its activity change is -85.1% (active).

Which activity change does the source give for O=C(Cc1cccnc1)N1CC(=O)N2[C@H](CO)[C@H](c3ccc(C#CC4CCCC4)cc3)[C@@H]2C1 here?
The activity change was -26.7%.

For O=C(c1cccnc1)N1CC(=O)N2[C@H](CO)[C@H](c3ccc(-c4cccnc4)cc3)[C@@H]2C1, which activity change is on record?
The activity change was 25.3%.

For O=C(c1ccccc1F)N1CC(=O)N2[C@H](C1)[C@H](c1ccc(-c3ccc(F)cc3)cc1)[C@@H]2CO, which activity change is on record?
The activity change was -63.7%.

For O=C(C1CCCC1)N1CC(=O)N2[C@@H](CO)[C@@H](c3ccc(-c4cccnc4)cc3)[C@@H]2C1, which activity change is on record?
The activity change was -20.4%.

For O=C(c1ccccc1F)N1CC(=O)N2[C@H](CO)[C@H](c3ccc(-c4cccnc4)cc3)[C@H]2C1, which activity change is on record?
The activity change was -85.7% (active).

Which activity change does the source give for O=C(c1ccccc1F)N1CC(=O)N2[C@H](CO)[C@@H](c3ccc(-c4cccnc4)cc3)[C@H]2C1 here?
The activity change was 21.6%.

For O=C(Cc1cccnc1)N1CC(=O)N2[C@@H](CO)[C@H](c3ccc(C#CC4CC4)cc3)[C@@H]2C1, which activity change is on record?
Its activity change is -6.96%.

From PubChem BioAssay AID1159554 (Broad Institute, 2015)
